Test results as given in PubChem BioAssay AID1159580 (chemical genetic matrix, 2015).
About 2,000 (36%) of roughly 5,500 compounds were called active. Inconclusive results (about 18%) are left out. Cut-off read from the data, not from the text of the source: active = normalized growth mostly below about 0.91 (no sharp cut-off); inconclusive = no clear call, values can overlap the other calls; inactive = mostly above about 0.92. This is one part of the list.

Test: chemical genetic growth profiling, strain panel (AID 1159580);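 note: tested at 20 µM; growth read once vehicle control cultures reached saturation at 30 °C; 1 = growth at the plate median or of vehicle wells; lower values mean less growth of the strain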
Details: S. cerevisiae deletion strains, growth OD

Measured: normalized growth

Cc1cc2c(s1)Nc1ccccc1N=C2N1CCN(C)CC1
inactive: locus YHR030C, strain SLT2, stronger effect = lower value 0.975 | locus YHR079C, strain IRE1, stronger effect = lower value 0.976 | locus YJL095W, strain BCK1, stronger effect = lower value 1.01 | locus YJR066W, strain TOR1, stronger effect = lower value 0.944 | locus YLR113W, strain HOG1, stronger effect = lower value 1.05 | locus YNL183C, strain NPR1, stronger effect = lower value 0.969 | locus YOR231W, strain MKK1, stronger effect = lower value 1 | locus YPL256C, strain CLN2, stronger effect = lower value 1.03
